Out of some 39,000 compounds screened, about 1,500 (3.8%) were called active. For the sample, actives were picked, then their nearest neighbours and some compounds at random.

In this assay the test system is HSkMC (human skeletal muscle cells). The experiment in a line: cytotoxicity call (relative viability < 0.9). The conditions noted are these: 10 µM.
With `O=C(C[C@H]1CC[C@H]2[C@@H](COC[C@@H](O)CN2S(=O)(=O)c2cccc(Cl)c2)O1)NCCCN1CCOCC1`, the cytotoxicity call was “inactive”. `C[C@@H]1CCCCO[C@H](CN(C)S(C)(=O)=O)[C@H](C)CN([C@@H](C)CO)C(=O)c2cc(NS(=O)(=O)c3cn(C)cn3)ccc2O1`: the cytotoxicity call is “inactive”.

Consider `C[C@@H]1CN([C@H](C)CO)S(=O)(=O)c2ccc(C3=CCCC3)cc2O[C@H]1CN(C)S(=O)(=O)c1ccc(F)cc1`, for which the cytotoxicity call is “inactive”. Regarding `C[C@@H]1CN([C@H](C)CO)C(=O)c2cccc(NC(=O)c3ccc(-c4nccs4)cc3)c2O[C@H]1CN(C)Cc1ccc(Oc2ccccc2)cc1`, the cytotoxicity call is “inactive”. Consider `O=C(C[C@@H]1C=C[C@H](NC(=O)CN2CCOCC2)[C@@H](CO)O1)NC1CCCCC1`, for which the cytotoxicity call was “inactive”. For `CO[C@H]1/C=C\C=C(/C)C(=O)NC2=CC(=O)C=C(C2=O)[C@H](OC)[C@@H](C)C[C@H](OC)[C@H](O)[C@@H](C)/C=C(\C)[C@@H]1OC(N)=O` the value was “inactive”. For `C=C1C[C@@H]2CC[C@@]34C[C@H]5O[C@H]6[C@@H](O3)[C@H]3O[C@H](CC[C@@H]3O[C@H]6[C@H]5O4)CC(=O)C[C@@H]3[C@@H](OC)[C@@H](C[C@H](O)CN)O[C@H]3C[C@H]3O[C@@H](CC[C@@H]1O2)C[C@@H](C)C3=C` the value was “active”. For `Cl.N=C(NN=Cc1ccc(Cl)cc1)NN=Cc1ccc(Cl)cc1`, the cytotoxicity call was “active”. For `C[C@@H]1CN([C@@H](C)CO)C(=O)c2cc(NC(=O)Nc3ccc(C(F)(F)F)cc3)ccc2O[C@@H](C)CCCCO[C@@H]1CN(C)C(=O)Nc1cccc2ccccc12`, the cytotoxicity call was “active”. For `Cc1ccc(-c2cnc(-c3ccc(Br)cc3)o2)cc1`, the cytotoxicity call is “inactive”. As for `c1ccc([C@@H]2Oc3ccccc3[C@@H]3Oc4ccccc4C[C@@H]23)cc1`, the cytotoxicity call was “inactive”. On to `C[C@@H]1CN([C@@H](C)CO)C(=O)Cc2cc(NC(=O)Nc3ccc(F)cc3)ccc2O[C@@H]1CN(C)Cc1ccc(C(F)(F)F)cc1`, for which the cytotoxicity call was “active”.

For `Cc1noc(C)c1NC(=O)N(C)C[C@H]1OCCCC[C@@H](C)Oc2ccc(NS(=O)(=O)c3cccs3)cc2C(=O)N([C@@H](C)CO)C[C@H]1C`, the cytotoxicity call was “inactive”. For `COc1ccc(NC(=O)N(C)C[C@@H]2Oc3c(NC(=O)Nc4cccc5ccccc45)cccc3C(=O)N([C@H](C)CO)C[C@H]2C)cc1`, the cytotoxicity call was “inactive”. For the molecule `NC[C@H]1CC[C@H](C(=O)O)CC1`, the cytotoxicity call is “inactive”.

For the molecule `C[C@@H]1CN(C)C(=O)c2cccc(NC(=O)c3ccncc3)c2O[C@H]1CN(C)Cc1ccc(Oc2ccccc2)cc1`, the cytotoxicity call was “inactive”. For `COc1ccc2c3c([nH]c2c1)[C@@H](CO)N(CC1CCCC1)C[C@]13CCN(CC1)C(=O)Nc1cccc(c1)F` the value was “inactive”; for `C=CCC[C@H](Cc1ccc(F)cc1)C(=O)OC[C@H](Cc1c[nH]c2ccccc12)NC(=O)[C@H](CC=C)CC(=O)N(CCO)Cc1ccccc1`, “inactive”. On to `Cc1cc(CN)cc(C)c1NC(=O)c1ccc(-c2cc(Cl)ccc2Cl)o1`, for which the cytotoxicity call is “active”.

With `Cn1nc(CN2CCCC2=O)c2c1CN(C(=O)CO)C2`, the cytotoxicity call was “inactive”. For the molecule `CC(C)C[C@H](NC(=O)[C@H](CCc1ccccc1)NC(=O)CN1CCOCC1)C(=O)N[C@@H](Cc1ccccc1)C(=O)N[C@@H](CC(C)C)C(=O)[C@@]1(C)CO1`, the cytotoxicity call is “active”.

As for `CCn1c(Cl)nc2c1c(=O)n(C)c(=O)n2C`, the cytotoxicity call is “inactive”.

Take `C[C@H]1CN([C@@H](C)CO)C(=O)c2cccc(NC(=O)Nc3ccc(F)cc3)c2O[C@H]1CN(C)C(=O)Nc1cccc2ccccc12`: the cytotoxicity call is “inactive”. For `COc1cccc(S(=O)(=O)N2C[C@H](O)COC[C@@H]3O[C@H](CC(=O)N4CCOCC4)CC[C@H]32)c1` the value was “inactive”; for `C[C@@H]1CN([C@@H](C)CO)C(=O)c2cc(NC(=O)C3CC3)ccc2O[C@@H]1CN(C)S(=O)(=O)c1ccc(F)cc1`, “inactive”; for `CC(C)(C)S(=O)N1Cc2cc(C(=O)NCc3ccc4c(c3)OCO4)nc(-c3cccc(-c4cccc(F)c4)c3)c2[C@H]1CCO` (some centres undefined), “inactive”. With `C[C@@H]1CN([C@@H](C)CO)C(=O)c2c(c3ccccc3n2C)-c2ccccc2CO[C@@H]1CN(C)S(=O)(=O)c1ccc(C(F)(F)F)cc1`, the cytotoxicity call was “inactive”.

With `COc1cccc2c1C(=O)c1c(O)c3c(c(O)c1C2=O)C[C@](O)(C(C)=O)C[C@H]3O[C@H]1C[C@@H](N)[C@@H](O)[C@@H](C)O1`, the cytotoxicity call was “active”. As for `C[C@@H]1CCCCO[C@@H](CN(C)C(=O)Nc2ccc(F)cc2)[C@@H](C)CN([C@@H](C)CO)C(=O)c2cc(NC(=O)Nc3ccc(F)cc3)ccc2O1`, the cytotoxicity call is “inactive”. For the molecule `C[C@@H]1CCCCO[C@@H](CN(C)S(=O)(=O)c2cccs2)[C@@H](C)CN([C@@H](C)CO)C(=O)c2cc(NC(=O)Nc3cccc4ccccc34)ccc2O1`, the cytotoxicity call is “inactive”. As for `CN(Cc1ccc(/C=C/C(=O)Nc2ccc(-c3ccccc3)cc2N)cc1)CC12CC3CC(CC(C3)C1)C2`, the cytotoxicity call was “active”. With `CN1C(=O)CO[C@H]2CN(C(=O)NCc3cccnc3)C[C@@H]21`, the cytotoxicity call is “inactive”. For `COCCNC(=O)C[C@@H]1CC[C@@H](NS(=O)(=O)c2ccc(C)cc2)[C@H](CO)O1` the value was “inactive”; for `O=C(O)/C=C\C(=O)Nc1cccc(C(=O)O)c1`, “inactive”. For `CO[C@H](CN(C)C(=O)c1ccc2c(c1)OCO2)[C@@H](C)CN([C@H](C)CO)S(=O)(=O)c1ccc(C)cc1` the value was “inactive”; for `Cc1noc(C)c1NC(=O)Nc1ccc2c(c1)CC(=O)N([C@H](C)CO)C[C@H](C)[C@H](CN(C)S(=O)(=O)c1ccccc1)O2`, “inactive”. With `C[C@H](CO)N1C[C@H](C)[C@H](CN(C)Cc2ccc(Oc3ccccc3)cc2)Oc2ccc(NS(=O)(=O)c3ccccc3)cc2C1=O`, the cytotoxicity call was “inactive”. For `COc1ccc(NC(=O)Nc2ccc3c(c2)C(=O)N([C@@H](C)CO)C[C@@H](C)[C@H](CN(C)Cc2ccc(C(F)(F)F)cc2)OCCCC[C@H](C)O3)cc1`, the cytotoxicity call was “inactive”. Take `Cc1noc(C)c1NC(=O)Nc1cccc2c1O[C@@H](CN(C)S(C)(=O)=O)[C@H](C)CN([C@@H](C)CO)C2=O`: the cytotoxicity call was “inactive”. In the case of `CC(C)NC(=O)N(C)C[C@@H]1OCc2cnnn2CCCC(=O)N([C@@H](C)CO)C[C@@H]1C`, the cytotoxicity call is “inactive”. For `C[C@@H]1CN([C@H](C)CO)C(=O)Cc2cc(NC(=O)Nc3ccc(F)cc3)ccc2O[C@H]1CN(C)Cc1ccc(Cl)c(Cl)c1` the value was “active”; for `C[C@@H]1CN([C@H](C)CO)C(=O)Cc2cc(NS(C)(=O)=O)ccc2O[C@@H]1CN(C)Cc1ccc(C(F)(F)F)cc1`, “inactive”. Turning to `C[C@H](CO)N1C[C@H](C)[C@@H](CN(C)C(=O)Nc2ccc(C(F)(F)F)cc2)OCCCC[C@H](C)Oc2ccc(NS(=O)(=O)c3ccccc3)cc2C1=O`, the cytotoxicity call is “inactive”. For `Cc1ccc(F)cc1NC(=O)[C@@H](C)N` the value was “inactive”. Consider `C[C@@H]1CCCCO[C@H](CN(C)C(=O)Nc2cccc3ccccc23)[C@@H](C)CN([C@H](C)CO)C(=O)c2cc(NC(=O)C3CCCCC3)ccc2O1`, for which the cytotoxicity call is “inactive”. For the molecule `C[C@@H]1CCCCO[C@H](CN(C)Cc2ccc3c(c2)OCO3)[C@H](C)CN([C@H](C)CO)C(=O)c2cc(NC(=O)Nc3ccc4c(c3)OCO4)ccc2O1`, the cytotoxicity call is “inactive”. Consider `COCC(=O)N1C[C@@H](C)[C@H](OC)CN(C)C(=O)c2ccc(NC(=O)Nc3cccc(F)c3)cc2OC[C@H]1C`, for which the cytotoxicity call was “inactive”. As for `C[C@H]1CN([C@@H](C)CO)C(=O)c2cccc(NC(=O)c3ccncc3)c2O[C@H]1CN(C)Cc1ccc(Oc2ccccc2)cc1`, the cytotoxicity call is “inactive”. For the molecule `C[C@H](CO)N1C[C@H](C)[C@@H](CN(C)Cc2ccc(Cl)c(Cl)c2)Oc2ccc(NC(=O)Nc3ccccc3)cc2C1=O`, the cytotoxicity call was “inactive”. For `C[C@@H]1CN([C@@H](C)CO)C(=O)c2cc(NC(=O)Nc3ccc(C(F)(F)F)cc3)ccc2O[C@H]1CN(C)Cc1ccccc1` the value was “active”; for `CC(C)Oc1cccc(CC(=O)N2CCC[C@](CC[N+]34CCC(c5ccccc5)(CC3)CC4)(c3ccc(Cl)c(Cl)c3)C2)c1`, “inactive”. As for `C[C@H]1CN([C@@H](C)CO)C(=O)Cc2cc(NC(=O)CCC(F)(F)F)ccc2O[C@H]1CN(C)S(=O)(=O)c1ccccc1`, the cytotoxicity call is “inactive”. `CC(C)(C)[S@](=O)N1Cc2cc(C(=O)N3CCCCC3)nc(-c3cccc(C4=CCCC4)c3)c2[C@@H]1CCO`: the cytotoxicity call is “inactive”. Regarding `COc1ccc(NC(=O)N(C)C[C@H]2OCCCC[C@@H](C)Oc3ccc(NS(=O)(=O)c4ccc(Cl)cc4)cc3C(=O)N([C@@H](C)CO)C[C@H]2C)cc1`, the cytotoxicity call was “inactive”. For the molecule `C[C@H]1CN([C@@H](C)CO)C(=O)c2cc(NC(=O)Nc3ccc(F)cc3)ccc2O[C@H]1CN(C)Cc1ccc(Oc2ccccc2)cc1`, the cytotoxicity call was “inactive”. Turning to `C[C@@H]1CN([C@H](C)CO)C(=O)Cc2cc(NC(=O)Nc3ccc(C(F)(F)F)cc3)ccc2O[C@@H]1CN(C)C(=O)NC1CCCCC1`, the cytotoxicity call is “active”.

For `COc1ccc(cc1)S(=O)(=O)N1CC[C@]2(CC1)CN([C@@H](CO)c1c2c2ccc(cc2n1C)OC)C(=O)CN(C)C`, the cytotoxicity call was “inactive”. Turning to `COc1ccc(CN(CCN(C)C)c2ccccn2)cc1.O=C(O)C=CC(=O)O`, the cytotoxicity call is “inactive”. For `C[C@H](CO)N1C[C@H](C)[C@@H](CN(C)C(=O)Nc2ccccc2)OCCCC[C@H](C)Oc2ccc(NC(=O)Nc3ccc(F)cc3)cc2C1=O` the value was “inactive”; for `C[C@@H](NC(=O)C[C@@H]1CC[C@H](NC(=O)CN2CCOCC2)[C@@H](CO)O1)c1ccccc1`, “inactive”; for `CN(C)CCCNC(=O)C[C@@H]1CC[C@H]2[C@H](COc3ccc(NC(=O)NC4CCCC4)cc3C(=O)N2C)O1`, “inactive”.

With `COc1ccc(NC(=O)Nc2ccc3c(c2)C(=O)N([C@@H](C)CO)C[C@@H](C)[C@@H](CN(C)Cc2ccccc2)OCCCC[C@@H](C)O3)cc1`, the cytotoxicity call was “inactive”. For `CCS(=O)(=O)N1C[C@]2(CCN(CC2)C(=O)NC2CCCC2)c2c(n(c3cc(ccc23)OC)C)[C@@H]1CO` the value was “inactive”; for `C[C@@H]1CCCCO[C@@H](CN(C)C(=O)NC2CCCCC2)[C@@H](C)CN([C@H](C)CO)C(=O)c2cc(NC(=O)CCCCCC(=O)Nc3ccccc3N)ccc2O1`, “inactive”.

As for `C[C@@H]1CCCCO[C@H](CN(C)C(=O)c2ccccc2)[C@@H](C)CN([C@H](C)CO)C(=O)c2cc(NC(=O)C3CCCCC3)ccc2O1`, the cytotoxicity call is “inactive”. On to `COc1ccc(C[C@H](NC(=O)[C@H](C)NC(=O)CN2CCOCC2)C(=O)N[C@@H](Cc2ccccc2)C(=O)[C@@]2(C)CO2)cc1`, for which the cytotoxicity call was “active”. Consider `Cc1ccc(S(=O)(=O)Nc2ccc3c(c2)C(=O)N([C@H](C)CO)C[C@@H](C)[C@H](CN(C)Cc2ccc(C(F)(F)F)cc2)O3)cc1`, for which the cytotoxicity call was “active”. For the molecule `CO[C@@H]1CN(C)C(=O)c2ccc(NC(=O)C3CCOCC3)cc2OC[C@@H](C)N(C(=O)C2CCOCC2)C[C@H]1C`, the cytotoxicity call is “inactive”.

Consider `C=CCOC(=O)[C@@H]1[C@@H]2C=C[C@@]3(O2)[C@@H]1C(=O)N(CCCCCCO)[C@H]3C(=O)N(CC=C)Cc1ccccc1`, for which the cytotoxicity call was “active”.

The values above are taken from the antibiotic and cytotoxicity screens of Wong et al. (2023).
